High-throughput results as filed in PubChem BioAssay.
SENP6 inh – SENP6 protease inhibition. Q9GZR1. Recombinant SENP6 catalytic domain, aminoluciferin luminescence. inhibition, % at 10 µM. actives 1.8% (n = 330,000). AID 2599;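 active means inhibition above about 50% at the single tested dose, limit read from the data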
Target sequence (Q9GZR1 628-1112 limits assumed): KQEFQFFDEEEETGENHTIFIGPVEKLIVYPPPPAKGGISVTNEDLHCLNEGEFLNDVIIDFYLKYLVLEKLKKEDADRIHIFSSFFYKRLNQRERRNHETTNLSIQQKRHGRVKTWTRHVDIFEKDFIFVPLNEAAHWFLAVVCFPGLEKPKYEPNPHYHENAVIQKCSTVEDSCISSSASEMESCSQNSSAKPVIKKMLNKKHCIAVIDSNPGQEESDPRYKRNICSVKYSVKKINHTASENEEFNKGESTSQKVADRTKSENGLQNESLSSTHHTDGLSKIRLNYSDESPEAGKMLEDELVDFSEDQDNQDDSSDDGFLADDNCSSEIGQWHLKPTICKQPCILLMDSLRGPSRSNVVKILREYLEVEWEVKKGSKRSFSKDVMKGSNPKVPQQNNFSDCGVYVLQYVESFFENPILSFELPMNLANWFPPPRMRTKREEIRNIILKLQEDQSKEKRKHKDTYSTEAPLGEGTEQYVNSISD
SENP8 block-1 – SENP8 (human) protease inhibition | Q96LD8 | recombinant SENP8, Nedd8 substrate fluorescence | inhibition, % at 20 µM | actives 0.64% (n = 360,000); in the data active means inhibition mostly above about 40%, no sharp cut-off; inactive means mostly below about 27%
SENP7 inh – SENP7 protease inhibition. Q9BQF6. recombinant SENP7, Z-RLRGG-aminoluciferin luminescence, 40 min. inhibition, % at 5 µM. actives 1.5% (n = 330,000). AID 434973;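 active means inhibition above about 50% at the single test dose, limit read from the data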
PPC-1+TRAIL kill – compounds killing PPC-1 cancer cells with TRAIL present (potentiator screen, no TRAIL-free arm) | PPC-1 cells + TRAIL, ATPLite viability luminescence | cell killing (% activity), % at 4 µM or 5 µM | actives 0.41% (n = 220,000) | AID 1443;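 active means cell killing above 50% in the first pass at 4 µM, then a duplicate retest at 5 µM averaging 50% or more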
SENP8 block-2 – SENP8 protease inhibition | Q96LD8 | purified SENP8, Z-RLRGG-aminoluciferin cleavage, luminescence | inhibition, % at 10 µM | actives 1.2% (n = 330,000); in the data active means inhibition above about 50%
TRAIL sens C8 – sensitizes caspase-8 expressing cells to TRAIL. inhibition (viability loss, TRAIL sensitization), % at 10 µM. AID 624354. actives 1% (n = 360,000). NB7+C8 cells + TRAIL, ATPlite viability luminescence;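 active means compounds causing at least 50% loss of cell viability in the single-dose screen, relative to plate controls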
SENP8 confirm – confirmation of human SENP8 protease inhibitors. shares compounds with SENP7 inh. actives 40% (n = 6,200). Recombinant SENP8, Z-RLRGG-aminoluciferin luminescence, 60 min. inhibition, % at 12.5 µM;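 active means mean inhibition across replicates above about 50%, limit read from the data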
SENP6 conf – confirmation of human SENP6 protease inhibitors; AID 488915; shares compounds with SENP7 inh; actives 58% (n = 6,200); inhibition, % at 12.5 µM; recombinant SENP6, Z-RLRGG-aminoluciferin luminescence
SENP7 confirm – confirmation of human SENP7 protease inhibitors; shares compounds with SENP7 inh; inhibition, % at 12.5 µM; recombinant SENP7, Z-RLRGG-aminoluciferin luminescence, 40 min; AID 488917; actives 69% (n = 6,200)
Casp3 select – caspase-3 inhibition (SENP selectivity assay); shares compounds with SENP7 inh; purified caspase-3, Z-DEVD-aminoluciferin luminescence, 60 min; inhibition, % at 12.5 µM; actives 60% (n = 6,200); AID 488918;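 active means mean inhibition above about 50%, limit read from the data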
Luc interf – interferes with luciferase luminescence in SENP counter-screen; shares compounds with SENP7 inh; actives 39% (n = 6,200); Pre-incubated SENP8/Z-RLRGG-aminoluciferin, luciferase luminescence interference; AID 488919; inhibition, % at 12.5 µM;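 active means mean inhibition above about 50% when retested at one dose, limit read from the data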
Each line names hits and unclear results; the compound was inactive in the other large screens (follow-up assays come after a bar, where shown). Rows were chosen to be rich in hits. Some 3% of all compounds tested hit in one or more screens of this group.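 How the source made its calls, unless noted: active means mean inhibition above about 50% in the one-dose retest (limit read from the data); inactive means the rest.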

COc1ccc(CCNC(=O)CCNS(=O)(=O)c2cccc3nsnc23)cc1OC	none
O=C1c2ccccc2C(=O)N1CCOc1ccccc1	SENP6 inh 60.1 (no result: PPC-1+TRAIL kill) | SENP8 confirm inactive | SENP6 conf inactive | SENP7 confirm 73.2 | Casp3 select 59.3 | Luc interf 52.0
CCOC(=O)C(CCc1ccccn1)c1ccccc1 (stereo not given)	none (no result: SENP6 inh, SENP7 inh, PPC-1+TRAIL kill, SENP8 block-2)
Cc1cc2ncc(-c3cccs3)nc2cc1C	SENP6 inh 94, SENP7 inh 98, SENP8 block-2 96, TRAIL sens C8 69 (no result: PPC-1+TRAIL kill) | SENP8 confirm 66 | SENP6 conf 77 | SENP7 confirm 67 | Casp3 select 86 | Luc interf inactive
Cc1ccccc1CN(C)C(=O)c1ccc2ccccc2n1	none (no result: PPC-1+TRAIL kill)
Cn1c(-c2ccccc2)cc2onc(-c3ccccc3)c2c1=O	SENP6 inh 95, SENP7 inh 95, SENP8 block-2 95, TRAIL sens C8 81 (no result: PPC-1+TRAIL kill) | SENP8 confirm inactive | SENP6 conf inactive | SENP7 confirm 55 | Casp3 select inactive | Luc interf inactive
C=CCNc1nc(-c2ccc(Cl)cc2)cs1	SENP6 inh 91, SENP7 inh 75, SENP8 block-2 80 | SENP8 confirm inactive | SENP6 conf 90 | SENP7 confirm 100 | Casp3 select 75 | Luc interf 91
C/C=C/c1ccc(OCCCCn2cncn2)c(OC)c1	none
COc1ccc(C(=O)/C=C2\Sc3ccccc3N2C)cc1	SENP7 inh 53 | SENP8 confirm 74 | SENP6 conf 77 | SENP7 confirm 92 | Casp3 select 77 | Luc interf inactive
COc1ccccc1-n1cc2ccc([N+](=O)[O-])cc2n1	none (no result: PPC-1+TRAIL kill)
COc1cc(/C=N/NC(=O)c2ccncc2)c([N+](=O)[O-])cc1OC	none (no result: PPC-1+TRAIL kill)
c1ccc(CC2CCN(C3=Nc4cccc5cccc3c45)CC2)cc1	SENP6 inh 73 | SENP8 confirm inactive | SENP6 conf inactive | SENP7 confirm inactive | Casp3 select inactive | Luc interf inactive
O=C(CCCN1C(=O)/C(=C/c2ccccc2Cl)SC1=S)N1CCCC1	SENP6 inh 73.8, SENP7 inh 68.3, SENP8 block-2 84.0 (no result: PPC-1+TRAIL kill) | SENP8 confirm 84.6 | SENP6 conf 84.0 | SENP7 confirm 87.7 | Casp3 select 61.3 | Luc interf inactive
OCCNC(=S)Nc1ccc2nsnc2c1	SENP6 inh 81.9, SENP8 block-2 60.6 | SENP8 confirm inactive | SENP6 conf inactive | SENP7 confirm inactive | Casp3 select inactive | Luc interf inactive
O=C(c1ccccc1F)N1CCN(c2ccc([N+](=O)[O-])c(NCC3CCCO3)c2)CC1 (stereo not given)	SENP7 inh 53.8 | SENP8 confirm inactive | SENP6 conf inactive | SENP7 confirm inactive | Casp3 select inactive | Luc interf inactive
O=C(CCNc1ccc(F)c(Cl)c1)c1ccco1	none
CC(C)(C)C(=O)COC(=O)c1cccc(NC(=O)c2ccco2)c1	none
CCN1CCN(C2=C(NS(=O)(=O)c3ccc(NC(C)=O)cc3)C(=O)c3ccccc3C2=O)CC1	SENP6 inh 51.9, SENP8 block-1 62.9 (no result: PPC-1+TRAIL kill) | SENP8 confirm inactive | SENP6 conf inactive | SENP7 confirm inactive | Casp3 select inactive | Luc interf inactive
Brc1c(-c2ccccc2)nc2n1Cc1ccccc1-2	SENP6 inh 75, SENP8 block-2 51 | SENP8 confirm inactive | SENP6 conf 65 | SENP7 confirm 72 | Casp3 select inactive | Luc interf inactive
